# KDM5B inh: inhibitors of human KDM5B histone demethylase. 2.6% of 220,000 active. AID 1347165. Potency, µM (doses to about 57.7 µM), most hits filed as inhibitors. Q9UGL1. KDM5B demethylase, FDH-coupled NADH fluorescence (FDH is formaldehyde dehydrogenase); active means well fitted inhibition curve with a large enough effect; further: 0% is about no effect; nearly all actives have a fitted effect of over 70% in size
#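 qHTS format, multiple compound concentrations. Buffer 50 mM HEPES pH 7.5/0.01% Tween-20; 200 nM KDM5BΔAP final; 10 min compound preincubation; substrate-mix levels 12.5 µM peptide, 25 µM α-KG, 0.25 mM NAD⁺; 30 min RT; ΔRFU.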
# An asterisk follows results filed as active; i = inactive. The full list was thinned out, with hits kept by preference. Potency means the concentration at half of the fitted maximal effect.
SMILES,KDM5B inh
Cc1cc(C)n(CC(=O)N2C[C@@H](CO)[C@H](c3ccccn3)C2)n1,i
CCn1c(CO)nnc1C1CC(NC(=O)Cc2c[nH]c3ccccc23)C1 (stereo not given),i
CSCc1ccc(C(=O)NCc2ccco2)cc1,i
O=C(NCCc1nc(Cc2ccccc2)no1)[C@H]1CCC[C@@H](O)C1,i
Cc1nnc(-c2cc(-c3cccc(F)c3)ccn2)n1Cc1ccccc1,i
Cc1ccccc1-c1nc(N2CCOCC2)cc2c1CN(CC1CC1)C2=O,35.5µM*
CCCn1cc(C(=O)NCC2COc3cc(OC)ccc3C2)c(C)n1 (stereo not given),i
Cc1noc2c(-c3cccc(O)c3)cc(-c3cccs3)nc12,12.6µM*
O=C(Cn1nc2c(-c3nc(-c4cccc(F)c4)no3)cccn2c1=O)NCc1ccc(F)cc1,i
Cc1cc(C(=O)N2CCCC(Cc3noc(-c4cnccn4)n3)C2)nn1C (stereo not given),i
COCC(=O)N(C1CCOCC1)C1CCN(C(=O)c2ccc(OC)nc2)CC1,i
O=C(CC1CCCC1)NCCc1noc(-c2cccnc2)n1,i
COc1ccc(C(CNC(=O)c2oc3cc(C)c(Cl)cc3c2C)N2CCCCC2)cc1 (stereo not given),i
COc1cccc(-c2cnc3n[nH]c(-c4ccccc4)c3n2)c1,35.5µM*
COc1ccc(CN2CCc3nc(C(=O)Nc4cccnc4)oc3CC2)cc1OC,i
CCOC(=O)C1=C(c2ccccc2)OC(=C(C(F)(F)F)C(F)(F)F)S1,i
Cc1ccc(C(=O)N2CCc3nc(-c4ccc(Cl)cc4)nc(-c4ccccc4)c3C2)cc1,i
COc1cccc(CN2CCNc3cnc(OCc4cccnc4)cc3C2)c1,35.5µM*
CCOC(=O)c1ccc(NC(=O)N2CCc3c(nc4cc[nH]n4c3=O)C2)cc1,22.4µM*
O=C(NCc1ccccc1)c1nc2c(o1)CCN(CC1CCCC1)CC2,i
O=C(Cc1ccccc1)NCC1CCOCC1,i
COc1ccc(CC(=O)N2CCc3nc(C4CC4)nc(-c4ccc(Cl)cc4)c3C2)cc1,i
CSCc1noc(CNC(=O)[C@H]2CNC[C@H](C(=O)N3CCCC3)C2)n1,i
Cc1nn2c(c1-c1ccccc1N1CCCC1)N(C(=O)COc1ccccc1)CCC2,20µM*
COc1ccc(-c2[nH]nc3ncc(-c4ccc(C)cc4)nc23)cc1F,i
SMILES,KDM5B inh
COCC(C)Nc1nc(-c2ccsc2)nc2ccccc12 (stereo not given),i
CN(Cc1ccccc1)C(=O)c1nc2ccccn2c1CNCCCOc1cccnc1,i
CCCN1CCCCC12Cc1ccccc1CN(C(=O)CCC(=O)O)C2 (stereo not given),i
CN(C)C[C@@H]1CN(c2ncccn2)C[C@H]1NC(=O)Cc1ccc(F)cc1,28.2µM*
O=C(CN(C(=O)CCC(=O)Nc1nccs1)c1ccc(F)c(Cl)c1)NCC1CCCO1 (stereo not given),i
Cc1ccc(C(=O)N2CCN(c3cc(-c4cccs4)[nH]n3)CC2)cc1C,i
Cc1ccc(C(=O)NCCC2=CCCCC2)c(C)c1,i
CN1CCC(NC(=O)c2ccc3c(c2)n(Cc2ccc(F)cc2)c(=O)c2ccnn23)CC1,28.2µM*
COc1ccc(C(=O)NC2CCCN(c3cc(-c4ccc(F)cc4)[nH]n3)C2)cc1OC (stereo not given),i
Cc1ccc(F)cc1-c1cccc(CCOc2cnc3c(ccn3CC(=O)O)c2)c1,35.5µM*
COc1ccccc1CNC(=O)c1sc(NC2CCCC2)nc1C,i
Cc1nnnn1-c1cccc(NC(=O)NC2CCCCC2)c1,i
COc1ccc(CN2Cc3cc(NC(=O)c4ccccc4F)ccc3OC(C)C2=O)c(OC)c1 (stereo not given),i
COc1ccc(CN(C)CC2CCN(C)C2(C)C)cc1C(=O)O (stereo not given),i
Cc1cn2nc(C(=O)NCc3cccc(Cl)c3)cc2c(=O)[nH]1,i
O=C(NCc1ccccc1)c1ccc2c(c1)OCCN(CCC(F)(F)F)C2,i
COCCN1C(=O)CS(=O)(=O)C12CCN(C(=O)COc1cccc(C)c1)CC2,i
COCCN(Cc1cccs1)S(=O)(=O)c1cc(-c2cc(C)no2)ccc1C,i
CN1[C@@H](CCC(=O)N2CCN(c3ccccn3)CC2)CNC(=O)[C@H]2NCC[C@H]21,35.5µM*
CNC(=O)c1cc(-c2cccnc2)cc2c1OCCN2Cc1cccnc1,i
CCn1c(=O)c2sccc2n2c(CCC(=O)N3CCN(c4ccc(C(C)=O)cc4)CC3)nnc12,i

# Screening results from PubChem.
